Structures can show the parent of a compound that is named as a salt.
What follows are compounds tested on LOC_OS02G08530-cb003 (assay: thermal shift delta Tm vs DMSO control; higher = stronger stabilization (binding)). Settings: 12.5 µM; protein concentration 2 µM.
How it was run: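 Compounds dissolved in DMSO were added to purified rice kinase domain constructs, which had been expressed in E. coli, for differential scanning fluorimetry. Each well held 19.5 μl of 2 μM kinase in 100 mM potassium phosphate pH 7.5, 150 mM NaCl, 10% glycerol and 5 × SYPRO Orange. Fluorescence was followed from 25°C to 95°C at a rate of 0.05°C/s. Shifts in Boltzmann-fitted melting temperature are triplicate means relative to DMSO-only protein.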

| Compound | thermal shift delta Tm [°C] |
| --- | --- |
| Cc1cnc(Nc2ccc(OCCN3CCCC3)cc2)nc1Nc1cccc(S(=O)(=O)NC(C)(C)C)c1 | 2.64 |
| CN1CCN(CCOc2cc(OC3CCOCC3)c3c(Nc4c(Cl)ccc5c4OCO5)ncnc3c2)CC1 [Saracatinib (AZD0530)] | 1.2 |
| Cn1cc(-c2ccc(F)c(C(F)(F)F)c2)nc1C1CCN(c2ncnc3[nH]ncc23)CC1 | 0.53 |
| O=C(O)c1ccc2c(c1)nc(Nc1cccc(Cl)c1)c1ccncc12 [Silmitasertib (CX-4945)] | 1.24 |
| Cn1c(=O)c(F)c(Nc2ccc(I)cc2F)c2c(=O)n(C[C@@H](O)CO)cnc21 | 0.9 |
| O=C(NC[C@H](O)CO)c1ccncc1Nc1ccc(I)cc1F | 0.65 |
| COc1c(C)c(C(=O)c2ccc(N)c(C(=O)O)c2)n2ccccc12 | 0.95 |
| COc1cc(N2CCC(N)CC2)ccc1Nc1ncc(Cl)c(-c2c[nH]c3ccccc23)n1 | 7.02 |
| C=CC(=O)Nc1ccc2ncnc(Nc3ccc(OCc4cccc(F)c4)c(Cl)c3)c2c1 | 1.07 |
| CCS(=O)(=O)N1CCN(c2ccc(Nc3ncc(C(N)=O)c(NC4CC4)n3)cc2)CC1 | 3.19 |
| O=C1c2ccc(Nc3ccc(F)cc3F)cc2CCc2ccc(OC[C@H](O)CO)cc21 [Skepinone-L] | 0.85 |
| CCN1C(=O)CNc2ncc(-c3ccc(-c4nc[nH]n4)nc3C)nc21 | 0.04 |
| Cc1ccc(CNc2ncnc3ccc(-c4ccc(CO)o4)cc23)o1 | 1.61 |
| CCc1cncnc1N1CCN(Cc2nc3ccc(C(F)(F)F)cc3[nH]2)CC1 | 0.49 |
| Cc1cc(CN2CCN(c3c(Br)cnc4nc(-c5ccc(N6CCN(C)CC6)cc5)[nH]c34)CC2)no1 | 0.33 |
| Cc1nc(-c2cn3c(n2)-c2ccc(-c4cnn(C(C)(C)C(N)=O)c4)cc2OCC3)n(C(C)C)n1 [Taselisib (GDC 0032)] | 0.84 |
| Cc1ccc(NC(=O)c2ccc(CN3CCN(C)CC3)cc2)cc1Nc1nccc(-c2cccnc2)n1 [Imatinib Mesylate (STI571)] | 1.09 |
| O=c1cc(N2CCOCC2)oc2c(-c3ccccc3)cccc12 | 0.91 |
| Nc1ncccc1-c1nc2ccc(-c3ccccc3)nc2n1-c1ccc(C2(N)CCC2)cc1 [Miransertib (ARQ 092) HCl] | 0.49 |

| Compound | thermal shift delta Tm [°C] |
| --- | --- |
| CNS(=O)(=O)C[C@H]1CC[C@H](N(C)c2[nH]cnc3nccc2-3)CC1 [Oclacitinib] | 2.49 |
| N#Cc1ccc2[nH]c(O)c(-c3ccc(CN4CCOCC4)cn3)c2c1 | 1.04 |
| C[C@]1(O)C[C@@H](c2nc(-c3ccc4ccc(-c5ccccc5)nc4c3)c3c(N)nccn32)C1 [Linsitinib (OSI-906)] | 0.86 |
| CN1CCC(COc2cnc(-c3cccc(Cn4nc(-c5cccc(C#N)c5)ccc4=O)c3)nc2)CC1 | 0.12 |
| CC(C)(C)c1nc(-c2ccc(NC(=O)Nc3cccc(C(F)(F)F)c3)c3ccccc23)c2c(N)nccn12 [kira6] | 2.22 |
| Oc1c(F)cc(-c2cnccc2-c2ccc(N3CCOCC3)cc2)cc1F | 0.7 |
| CC(C)[C@H](CO)Nc1nc(Nc2cccc(Cl)c2)c2ncn(C(C)C)c2n1 [Purvalanol A] | 4.08 |
| CNC(=O)c1cc(Oc2ccc(NC(=O)Nc3ccc(Cl)c(C(F)(F)F)c3)cc2)ccn1 [Sorafenib] | 1.8 |
| O=c1cc(-c2cccc3c2Sc2ccccc2S3)oc(N2CCOCC2)c1 | 0.47 |
| N#Cc1c(Oc2ccc(F)c(NC(=O)Cc3cccc(C(F)(F)F)c3)c2)ccc2nc(NC(=O)C3CC3)sc12 | 0.98 |
| CC[C@@](C)(Nc1ccnc(-c2c[nH]c3ncccc23)n1)C(=O)NCC(F)(F)F [Decernotinib (VX-509)] | 0.65 |
| CCNC(=O)Nc1ccc(-c2nc3c(c(N4CCOC[C@@H]4C)n2)CCN(C2COC2)C3)cc1 | 0.71 |
| COc1cc(OC)cc(N(CCNC(C)C)c2ccc3ncc(-c4cnn(C)c4)nc3c2)c1 | 0.61 |
| C[C@@]1(C(=O)Nc2ccc(F)nc2)CCCN1c1nc(Nc2cc(C3CC3)n[nH]2)c2cccn2n1 | 0.71 |
| O=C1CCc2c(Oc3ccc4c(c3)[C@@H]3[C@H](O4)[C@H]3c3nc4cc(C(F)(F)F)ccc4[nH]3)ccnc2N1 [Lifirafenib (BGB-283)] | 1.38 |
| O=C1Nc2ccc(CN3C(=O)CSC3=O)cc2/C1=C/c1cc(CN2CCOCC2)c[nH]1 | 2.55 |
| CN(c1ccccc1CNc1nc(Nc2ccc3c(c2)CC(=O)N3)ncc1C(F)(F)F)S(C)(=O)=O | 2.68 |
| Cc1nc(N)sc1-c1ccnc(Nc2ccc(N3CCOCC3)cc2)n1 | 2.22 |
